This is a sample that favours compounds with a hit; in the whole collection about 3.1% have one here.
p53null 32C tox = selectivity test: cytotoxicity in p53 null cells, permissive temperature; Potency, µM (top dose mostly 46.1 µM), usual class: cytotoxic; AID 903; H1299-neo p53 null cells, ATP luminescence, 24 h, 32C; 55,000 compounds, 0.62% hits; note: nearly all actives have a fitted effect of over 55% in size
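Luminescent ATP readout gave cell viability of p53-null H1299-neo cells after a 24 h compound exposure at the permissive 32C. Titrations ran up to 46 uM, and AC50s were fitted with the standard Hill equation.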
SKOV3 invasion = blocks SKOV3ip1 adhesion and invasion in omental model; 46,000 compounds, 0.1% hits; Potency, µM (highest dose often 45.8 µM), usual class: inhibitors; SKOV3ip1-GFP adhesion/invasion on 3D omental model, fluorescence; note: nearly all actives have a fitted effect of over 65% in size
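Adhesion/invasion was scored as fixed GFP-labeled SKOV3ip1 cell counts (488/509 nm), normalized to DMSO and tomatine controls. Cancer cells in serum-free medium, with four compound doses (0.36-46 umol/L), sat 2 hr at RT then 16 hr at 37 C on a 48 hr fibroblast/mesothelial/ECM culture.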
S16 viability = S16 Schwann cell cytotoxicity; S16 Pmp22-F2sN Schwann cells viability, CellTiter-Glo, 24 h; 43,000 compounds, 0.48% hits; Potency, µM (doses to about 57.5 µM), actives largely listed as cytotoxic; note: nearly all actives have a fitted effect of over 65% in size
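Seed 500-1,000 S16 Pmp22-F2sN cells per well in phenol-red-free DMEM with 10% heat-inactivated FBS; pin-add 23 nL compound; incubate 24 h at 37C; add CellTiter-Glo, wait 15 min protected from light; read luminescence.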
p53null 39C kill = p53 null cell cytotoxicity, nonpermissive temperature; H1299 p53-null (neo) cells, 39C, ATPlite viability, 24 h; Potency, µM (highest dose often 46.1 µM), most hits filed as cytotoxic; 55,000 compounds, 0.97% hits; note: nearly all actives have a fitted effect of over 50% in size
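Following overnight plating at 37C (600 cells/well), H1299-neo or H1299-p53A138V cells are dosed up to 46 uM. Incubation lasts 24 hr at 39C before ATP detection.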
PMP22 txn prim = modulators of PMP22 gene transcription in S16 Schwann cells; S16 Pmp22-F2sN Schwann cells (luciferase reporters placed in the Pmp22 gene), FLuc/NLuc coincidence luminescence, 24 h; Potency, µM (series often up to 57.5 µM), most hits filed as inhibitors; 43,000 compounds, 2% hits; AID 1508649; active = clear falling dose curves in both reporters; inconclusive = both reporters move, but less clearly or upward; inactive = either reporter flat; the % is the NLuc reporter signal
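Transcriptional readout in edited S16(c9) cells: two luciferases reported from the Pmp22 locus, measured in turn after 24 h compound incubation.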
pS6 MEF inh = inhibitors of mTORC1 signaling in Tsc2-/- p53-/- MEF cells; Tsc2-/- p53-/- MEF, phospho-rpS6 immunofluorescence/PI, 24 h; Potency, µM (titrated, usually from 38.3 µM), usual class: inhibitors; 44,000 compounds, 0.78% hits; note: nearly all actives have a fitted effect of over 50% in size
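Compounds act on Tsc2-/-, p53-/- fibroblasts carrying an empty vector for 24 h before fixation and dual staining for phospho-S6 and DNA (propidium iodide). Values are percentages of cells above a rapamycin-defined pS6/PI threshold.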
Numbers stand for hits. Unless noted, calls come from the whole dose curve; as a rule, active = well fitted curve in the direction sought with a large enough effect; inconclusive = small, poorly fitted or top-dose-only effect, or another doubt; inactive = no such curve, though single readings can be large; an effect the other way counts as inactive or inconclusive.

COc1ccc2c(Oc3ccc(NC(=O)c4c(C)n(CC(C)(C)O)n(-c5ccccc5)c4=O)nc3)ccnc2c1 was read as SKOV3 invasion inactive.
c1ccc(CNc2nc(N3CCOc4ccccc43)nc3c2CCCC3)cc1 was read as SKOV3 invasion inactive.
CC(=O)OCC(=O)[C@@]1(O)[C@H](C)C[C@H]2[C@@H]3C=C(C)C4=Cc5c(cnn5-c5ccccc5)C[C@]4(C)[C@@H]3[C@@H](O)C[C@@]21C was read as SKOV3 invasion inactive.
COc1cc(=C2C=c3ccccc3=N2)[nH]c1=Cc1[nH]c(C)cc1C was read as SKOV3 invasion inactive.
`COc1ccccc1CNC(=O)CCCn1c(=O)c2cccn2c2ccccc21` gave p53null 32C tox inactive, SKOV3 invasion inactive, S16 viability inactive, p53null 39C kill inactive, PMP22 txn prim inconclusive and pS6 MEF inh 18µM.
Screening O=S(=O)(Nc1cccc(-c2ccc(N3CCCCC3)nn2)c1)c1ccc(Cl)s1 returned p53null 32C tox 16µM, SKOV3 invasion inactive, p53null 39C kill 10µM and pS6 MEF inh inactive.
CCS(=O)(=O)c1oc(-c2ccc(F)cc2)nc1S(=O)(=O)c1ccc(Br)cc1 was read as p53null 32C tox inactive, SKOV3 invasion inconclusive, S16 viability 2.82µM, p53null 39C kill inconclusive, PMP22 txn prim 3.03µM and pS6 MEF inh 2.61µM.
For COC(=O)c1ccc(Nc2nnc(-c3ccc(C)c(S(=O)(=O)N4CCN(C)CC4)c3)c3ccccc23)cc1 the results were p53null 32C tox inactive, SKOV3 invasion inactive, S16 viability inconclusive, p53null 39C kill inactive, PMP22 txn prim inactive and pS6 MEF inh 20.7µM.
Cc1cccc(-n2nnnc2S(C)(=O)=O)c1 was read as p53null 32C tox 14µM, SKOV3 invasion inconclusive, S16 viability 5µM, p53null 39C kill inactive, PMP22 txn prim 6.7µM and pS6 MEF inh 0.41µM.
`CCCCS(=O)(=O)c1oc(-c2ccc(F)cc2)nc1S(=O)(=O)c1ccccc1` gave p53null 32C tox 17.8µM, SKOV3 invasion inconclusive, S16 viability 4.47µM, p53null 39C kill inconclusive, PMP22 txn prim 2.38µM and pS6 MEF inh 2.93µM.
`CCN(CC)CCCNc1sc(S(=O)(=O)c2ccccc2)nc1S(=O)(=O)c1ccc(Cl)cc1` gave p53null 32C tox inactive, SKOV3 invasion inconclusive, S16 viability inconclusive, p53null 39C kill inconclusive, PMP22 txn prim inconclusive and pS6 MEF inh 9.3µM.
For CC(C)(N)c1ccc(-c2nc3ccccc3nc2-c2ccccc2)cc1 the results were SKOV3 invasion inactive.
`Cc1cncn1CCc1nc2c3ccccc3nc(SCC(=O)Nc3ccc(F)cc3)n2n1` gave p53null 32C tox inactive, SKOV3 invasion inactive, S16 viability inactive, p53null 39C kill inactive, PMP22 txn prim inactive and pS6 MEF inh inactive.
c1ccc(CSc2ccc(-c3ccco3)nn2)cc1 was read as p53null 32C tox 11.2µM and p53null 39C kill inconclusive.
Screening Cc1ccc(CCNC(=O)c2c(C)oc3ncn(CC(C)C)c(=O)c23)cc1 returned p53null 32C tox inactive, SKOV3 invasion inactive, S16 viability inactive, p53null 39C kill inactive, PMP22 txn prim inconclusive and pS6 MEF inh inactive.
For COc1ccc(F)cc1S(=O)(=O)NCC(c1ccco1)S(=O)(=O)c1ccc(F)cc1 (stereo unspecified) the results were p53null 32C tox inactive, SKOV3 invasion inactive, S16 viability 15.8µM, p53null 39C kill inactive, PMP22 txn prim 18.9µM and pS6 MEF inh inactive.
CC(C)Oc1ccc(C(=O)Nc2nnc(SCC(=O)N3CCOCC3)s2)cc1 was read as p53null 32C tox 0.56µM and p53null 39C kill 0.63µM.
`Cc1ccc(CNC(=O)Cn2c(SCC(=O)Nc3ccc(F)cc3)nc3ccccc32)cc1` gave p53null 32C tox inconclusive, SKOV3 invasion inactive, S16 viability inconclusive, p53null 39C kill 12.6µM, PMP22 txn prim inconclusive and pS6 MEF inh inconclusive.
`O=C(Nc1ccc(F)cc1)c1ncn(-c2ccccc2)n1` gave p53null 32C tox inconclusive, SKOV3 invasion inactive, S16 viability inactive, p53null 39C kill 31.6µM, PMP22 txn prim inconclusive and pS6 MEF inh inactive.
For CN1CC(=O)NC1=NC(=O)Nc1cccc(Cl)c1 the results were SKOV3 invasion inactive.
`O=c1cc(CN2CCOCC2)occ1OCCCCCSc1ccnc2cc(C(F)(F)F)ccc12` gave SKOV3 invasion inactive.
For Cc1cc(C(=O)Nc2sc3c(c2C#N)CCCC3)no1 the results were p53null 32C tox 14µM and p53null 39C kill 11µM.
`CCCCOCCOc1nc(-c2ccc(C(=O)O)c(F)c2)sc1C` gave SKOV3 invasion inactive.
`CCOc1ccc(-c2nonc2NC(=O)c2oc3cc(C)ccc3c2C)cc1` gave p53null 32C tox inactive, SKOV3 invasion inactive, S16 viability inactive, p53null 39C kill inactive, PMP22 txn prim inactive and pS6 MEF inh inconclusive.
For N#Cc1ccc(COC[C@H]2O[C@@H](n3c(NCc4ccc(Cl)c(Cl)c4)nc4c(N)ncnc43)[C@@H](O)[C@@H]2O)cc1 the results were SKOV3 invasion inactive.
CN1CC[C@@H](c2c(O)cc(O)c3c(=O)cc(-c4ccccc4Cl)oc23)[C@@H](O)C1 was read as SKOV3 invasion inactive.
CCOc1ccc(CCNC(=O)c2cc3cc4cc(OC)ccc4nc3s2)cc1OCC was read as p53null 32C tox inactive, SKOV3 invasion inactive, S16 viability inactive, p53null 39C kill inactive, PMP22 txn prim inconclusive and pS6 MEF inh inactive.
`CC(C)OC(=O)CCCC=CC[C@@H]1[C@H](C=C[C@@H](O)COc2cccc(C(F)(F)F)c2)[C@H](O)C[C@@H]1O` gave SKOV3 invasion inactive.
Cc1ccc(C2c3c(-c4ccccc4O)n[nH]c3C(=O)N2CCCO)cc1 (stereo unspecified) was read as p53null 32C tox inactive, SKOV3 invasion inactive, S16 viability inactive, p53null 39C kill inactive, PMP22 txn prim inactive and pS6 MEF inh inconclusive.
`COc1ccc(Cl)cc1NC(=O)CSc1c2c(nc3ccccc13)CCC2` gave p53null 32C tox inactive, SKOV3 invasion inactive, S16 viability inactive, p53null 39C kill inactive, PMP22 txn prim inconclusive and pS6 MEF inh inactive.
`O=C(CCc1ccc(O)cc1)c1c(O)cc(O)cc1O[C@@H]1O[C@H](CO)[C@H](O)[C@H](O)[C@H]1O` gave SKOV3 invasion inactive.
